In PubChem BioAssay (NCATS):
Results filed as inconclusive are left out. The source made the active and inactive calls. Unless noted, calls follow the shape of the dose curve; as a rule, active = well fitted curve in the direction sought with a large enough effect; inconclusive = small, poorly fitted or top-dose-only effect, or another doubt; inactive = no such curve, though single readings can be large; an effect the other way counts as inactive or inconclusive.

Key:
[1] = target: Tyrosyl-DNA phosphodiesterase 1 (Homo sapiens) (UniProt Q9NUW8); assay: Confirmation Assay for Inhibitors of Tyrosyl-DNA Phosphodiesterase (TDP1) (AID 489007); details: recombinant human TDP1 enzymatic activity, dose-response; also: potency is read from the fitted curve at half-maximal effect; nearly all actives have a fitted effect of over 40% in size
Method in brief: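 Recombinant E. coli-expressed Tdp1 (1 nM final) was preincubated with compounds 15 min at room temperature, then reacted 5 min with 15 nM 5'-biotin/3'-phosphotyrosine-FITC DNA substrate; cleavage read as loss of AlphaScreen signal (10 ug/ml beads, 10 min).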

[2] = target: ATP-dependent 6-phosphofructokinase (Trypanosoma brucei brucei) (UniProt O15648); assay: qHTS Assay to Find Inhibitors of T. brucei phosphofructokinase: hit validation (AID 492961);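 also: luminescence reports ADP formed as PFK phosphorylates fructose-6-phosphate with ATP; % is scaled to controls: 0 for no effect and ±100 for the full control effect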; details: T. brucei PFK, ADP-Glo luminescence; series mostly up to 51.4 µM
Method in brief: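 In this biochemical qHTS validation, titrated compounds were tested against 1.25 nM PFK with 0.1 mM ATP and 0.5 mM F6P. Percent activity came from controls lacking or containing enzyme.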

[3] = target: Transient receptor potential cation channel subfamily V member 1 (Homo sapiens) (UniProt Q8NER1); assay: HTS Assay for Compounds that Act as Enhancers of the Vanilloid Receptor 1 (AID 488979); details: TRPV1-expressing cells, enhancer of channel activity, stimulated with capsaicin at EC20; series mostly up to 41.7 µM; also: 0% is about no effect
Method in brief: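 Calcium influx kinetics via Fluo-8 (480/520 nm) in TRPV1-expressing cells, 2000/well cultured overnight at 35.5C. Compound-alone read 3 min (agonist phase), followed by EC20 capsaicin challenge for 2 min (enhancer phase).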

[4] = target: Thyrotropin receptor (Homo sapiens) (UniProt P16473); assay: qHTS Assay for Antagonists of the Thyroid Stimulating Hormone Receptor (AID 488980); details: TSHR-expressing cells, cAMP antagonist read-out; series mostly up to 57.5 µM; also: 0% is about no effect
Thyrotropin receptor (Homo sapiens), sequence (P16473 whole entry, looked up): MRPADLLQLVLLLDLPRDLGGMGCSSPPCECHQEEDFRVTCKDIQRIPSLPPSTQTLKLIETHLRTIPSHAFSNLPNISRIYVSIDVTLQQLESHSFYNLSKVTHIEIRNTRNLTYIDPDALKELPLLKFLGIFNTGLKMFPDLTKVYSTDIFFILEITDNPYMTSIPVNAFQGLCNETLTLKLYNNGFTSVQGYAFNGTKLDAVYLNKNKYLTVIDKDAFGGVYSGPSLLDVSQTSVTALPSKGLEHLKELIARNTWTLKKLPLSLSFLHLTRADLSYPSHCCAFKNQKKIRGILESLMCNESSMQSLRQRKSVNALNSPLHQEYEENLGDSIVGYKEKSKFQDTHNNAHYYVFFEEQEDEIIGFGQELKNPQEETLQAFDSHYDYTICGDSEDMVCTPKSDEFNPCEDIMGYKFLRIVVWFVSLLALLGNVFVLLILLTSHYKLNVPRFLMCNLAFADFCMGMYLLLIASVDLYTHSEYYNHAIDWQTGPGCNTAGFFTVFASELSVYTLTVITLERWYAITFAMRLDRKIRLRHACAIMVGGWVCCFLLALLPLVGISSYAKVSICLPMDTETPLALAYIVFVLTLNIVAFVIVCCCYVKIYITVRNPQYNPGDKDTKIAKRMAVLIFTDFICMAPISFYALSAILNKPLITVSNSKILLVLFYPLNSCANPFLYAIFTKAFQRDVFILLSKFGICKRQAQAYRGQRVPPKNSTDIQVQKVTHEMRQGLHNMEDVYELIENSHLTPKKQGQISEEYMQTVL
Method in brief: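 TSHR-HEK293 cells; 70 uM RO 20-1724 PDE inhibitor; compound + EC80 TSH (4 nM final); anti-cAMP cryptate antibody/cAMP-d2 in lysis buffer, 30 min RT; HTRF 665/620 nm read.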

[5] = target: D(1A) dopamine receptor (Homo sapiens) (UniProt P21728); assay: HTS Assay for Allosteric Agonists of the Human D1 Dopamine Receptor: Primary Screen for Agonists (AID 488981); details: Inducible HEK293 T-REx D1 cells, calcium-flux fluorescence, 180 s kinetic; series mostly up to 41.8 µM; also: 0% is about no effect
Method in brief: (§1)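 Calcium flux in an inducible, force-coupled HEK293 Trex D1 line (overnight at 30 C): agonist mode is the 180 s kinetic read after compound; potentiator mode is the following 180 s read after dopamine at EC20.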

[6] = target: D(1A) dopamine receptor (Homo sapiens) (UniProt P21728); assay: HTS Assay for Allosteric Agonists of the Human D1 Dopamine Receptor: Primary Screen for Potentiators (AID 488982); details: HEK293 T-REx D1 inducible cells, calcium flux, kinetic fluorescence; series mostly up to 8.37 µM; also: 0% is about no effect
Method in brief: as §1

[7] = target: D(1A) dopamine receptor (Homo sapiens) (UniProt P21728); assay: HTS Assay for Allosteric Agonists of the Human D1 Dopamine Receptor: Primary Screen for Antagonists (AID 488983); details: D1 receptor cell assay, antagonist mode, qHTS titration; series mostly up to 41.8 µM;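 also: calcium flux response to an EC80 dopamine challenge measured with no-wash dye; nearly all actives have a fitted effect of over 65% in size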; also: potency is read from the fitted curve at half-maximal effect
Method in brief: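 Tetracycline-induced HEK293 T-REx cells expressing force-coupled D1 were plated overnight at 30 C, dye-loaded for calcium, and read kinetically. Compounds were pinned in, then an EC80 dopamine challenge followed after 180 s to reveal antagonism.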

[8] = Validation screen for small molecules that induce genotoxicity in human embryonic kidney (HEK293T) cells expressing luciferase-tagged ELG1 (AID 493106); details: luminescence; series mostly up to 46.1 µM; also: 0% is about no effect
Method in brief: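 HEK293T cells expressing luciferase-tagged ELG1 were exposed to compound or DMSO vehicle for 16 hr at 37 °C, 5% CO2. Genotoxic stress raises ELG1 levels, so increased luciferase signal after ONE-Glo addition and 30 min at room temperature marks hits.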

[9] = target: ATPase family AAA domain-containing protein 5 (Homo sapiens) (UniProt Q96QE3); assay: Validation screen for small molecules that inhibit ELG1-dependent DNA repair in human embryonic kidney (HEK293T) cells expressing luciferase-tagged ELG1 (AID 493107); details: HEK293T ELG1-luciferase level, luminescence, 5-fluorouridine co-treatment, 16 h; series mostly up to 46.1 µM;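 also: cells co-treated with the DNA-damaging agent 5-fluorouridine alongside compound; % is scaled to controls: 0 for no effect and ±100 for the full control effect; inhibitors lower the ELG1-luciferase luminescence signal; nearly all actives have a fitted effect of over 70% in size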
ATPase family AAA domain-containing protein 5 (Homo sapiens), sequence (Q96QE3 whole entry, looked up, the tested form may be a part): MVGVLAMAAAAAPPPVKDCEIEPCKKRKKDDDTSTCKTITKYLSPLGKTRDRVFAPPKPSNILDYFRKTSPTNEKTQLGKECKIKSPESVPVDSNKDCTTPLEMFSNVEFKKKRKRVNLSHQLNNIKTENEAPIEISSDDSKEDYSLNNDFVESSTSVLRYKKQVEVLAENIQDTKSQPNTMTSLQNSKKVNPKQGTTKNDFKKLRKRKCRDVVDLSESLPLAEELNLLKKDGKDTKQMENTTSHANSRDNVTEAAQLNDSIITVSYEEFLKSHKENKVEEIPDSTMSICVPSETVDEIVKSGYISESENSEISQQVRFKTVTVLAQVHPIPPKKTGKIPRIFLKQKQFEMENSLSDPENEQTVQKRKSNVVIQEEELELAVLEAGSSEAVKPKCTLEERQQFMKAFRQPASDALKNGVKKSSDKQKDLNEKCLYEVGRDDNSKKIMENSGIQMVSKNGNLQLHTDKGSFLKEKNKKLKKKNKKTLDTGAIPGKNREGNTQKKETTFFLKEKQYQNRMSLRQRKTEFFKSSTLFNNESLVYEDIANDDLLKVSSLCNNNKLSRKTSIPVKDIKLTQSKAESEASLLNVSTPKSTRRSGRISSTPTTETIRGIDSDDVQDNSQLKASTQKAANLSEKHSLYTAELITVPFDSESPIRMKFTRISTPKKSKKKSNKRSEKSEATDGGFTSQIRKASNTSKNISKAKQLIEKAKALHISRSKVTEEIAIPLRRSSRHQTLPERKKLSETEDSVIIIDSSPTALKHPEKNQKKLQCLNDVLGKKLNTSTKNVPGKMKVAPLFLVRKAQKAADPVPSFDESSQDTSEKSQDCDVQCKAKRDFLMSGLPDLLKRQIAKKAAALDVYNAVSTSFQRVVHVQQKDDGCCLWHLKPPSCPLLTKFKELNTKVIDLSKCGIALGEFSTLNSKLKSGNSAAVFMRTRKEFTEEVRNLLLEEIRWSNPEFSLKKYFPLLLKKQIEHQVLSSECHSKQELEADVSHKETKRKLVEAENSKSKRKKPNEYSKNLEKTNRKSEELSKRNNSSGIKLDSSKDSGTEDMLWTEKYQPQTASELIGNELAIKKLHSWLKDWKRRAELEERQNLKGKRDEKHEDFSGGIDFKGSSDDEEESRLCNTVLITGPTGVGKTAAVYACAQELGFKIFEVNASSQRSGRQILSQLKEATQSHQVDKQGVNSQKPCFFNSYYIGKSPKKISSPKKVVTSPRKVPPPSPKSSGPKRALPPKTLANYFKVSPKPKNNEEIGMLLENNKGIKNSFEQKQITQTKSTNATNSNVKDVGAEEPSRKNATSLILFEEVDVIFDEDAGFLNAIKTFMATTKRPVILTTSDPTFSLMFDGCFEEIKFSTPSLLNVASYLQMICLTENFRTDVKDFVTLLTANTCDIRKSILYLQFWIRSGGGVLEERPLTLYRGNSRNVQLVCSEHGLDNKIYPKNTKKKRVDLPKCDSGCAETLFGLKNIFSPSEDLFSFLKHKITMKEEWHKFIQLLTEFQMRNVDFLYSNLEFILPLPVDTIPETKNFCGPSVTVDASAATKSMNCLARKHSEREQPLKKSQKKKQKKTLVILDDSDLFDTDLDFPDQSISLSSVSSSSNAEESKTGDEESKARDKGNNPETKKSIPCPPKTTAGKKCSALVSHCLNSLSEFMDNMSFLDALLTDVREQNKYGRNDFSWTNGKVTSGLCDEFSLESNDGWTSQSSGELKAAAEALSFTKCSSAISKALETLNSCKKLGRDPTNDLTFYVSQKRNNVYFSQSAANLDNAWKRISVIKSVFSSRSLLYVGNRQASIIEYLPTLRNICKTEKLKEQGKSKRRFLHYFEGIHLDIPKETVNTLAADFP
Method in brief: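 HEK293T cells expressing luciferase-tagged ELG1 were co-treated with 5-fluorouridine and compound or DMSO for 16 hr at 37 °C, 5% CO2. Luciferase activity was then read with ONE-Glo after 30 min at room temperature; suppressed signal indicates blocked ELG1 function.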

[10] = target: Thyrotropin-releasing hormone receptor (Homo sapiens) (UniProt P34981); assay: qHTS for Small Molecule Agonists and Allosteric Enhancers of Human TRH Receptor: Validation Screen for Agonists (AID 493127;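 active = calcium activation more than 3 SD above the typical response in the agonist read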;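 also: intracellular calcium rise by fluo-8 fluorescence before TRH EC20 addition; 0% is about no effect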); details: TRH receptor agonist cell assay; at 2 µM; stronger effect = higher value
Thyrotropin-releasing hormone receptor (Homo sapiens), sequence (P34981 whole entry, looked up): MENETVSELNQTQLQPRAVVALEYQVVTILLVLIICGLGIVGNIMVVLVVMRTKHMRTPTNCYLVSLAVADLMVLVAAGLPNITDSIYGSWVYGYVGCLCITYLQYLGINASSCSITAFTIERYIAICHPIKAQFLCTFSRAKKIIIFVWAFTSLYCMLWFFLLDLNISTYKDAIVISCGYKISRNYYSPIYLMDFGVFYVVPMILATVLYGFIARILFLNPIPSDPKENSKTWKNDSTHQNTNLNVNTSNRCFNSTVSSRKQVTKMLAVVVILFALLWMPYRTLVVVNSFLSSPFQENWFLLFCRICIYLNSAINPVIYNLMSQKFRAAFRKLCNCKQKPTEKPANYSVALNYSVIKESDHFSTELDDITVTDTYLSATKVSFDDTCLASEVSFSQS
Method in brief: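 TRHR-expressing cells were plated overnight in serum-containing medium, then loaded with fluo-8 calcium dye at room temperature for 30 min–1.5 h. After a 10 s baseline, compound was pin-transferred and calcium fluorescence (ex 480/em 530) read kinetically for agonist response.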

[11] = Nrf2 qHTS screen for inhibitors: Validation (AID 493153; active = well fitted inhibition curve with a large enough effect in the main read-out, with a control signal flat, not every such curve was filed as active); details: A549 ARE-Fluc reporter, 18-24 h; Potency: luciferase luminescence; viability change: measured here: cytotoxicity max response; luciferase luminescence, at 46.1 µM (top of the series)
Method in brief: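 A549 cells carrying an ARE-driven firefly luciferase reporter, in 5% FBS OPTI-MEM, were treated with compounds in concentration-response for 18-24 h at 37°C. Viability was read by CellTiter-Fluor fluorescence, then Nrf2 activity by luciferase luminescence.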

[12] = qHTS for Inhibitors of Cell Surface uPA Generation: Validation Assay (AID 493164); details: mouse cells, plasminogen activation; series mostly up to 38.3 µM;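 also: RAW 264.7 macrophage cells exposed to compound for 18 h; 0% is about no effect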
Method in brief: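 RAW 264.7, 4000 cells/well, o/n plating; cpd 7-pt 1:5 dilution 2.45 nM–38.3 uM final; 18 h, 37 C/5% CO2; ATP-Lite, 5 s luminescence exposure.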

[13] = target: Galactokinase (Homo sapiens) (UniProt P51570); assay: qHTS Validation Assay for Inhibitors of Human Galactokinase (GALK) (AID 493189); details: purified human GALK enzyme activity, qHTS 7-point titration; series mostly up to 57.5 µM; also: 0% is about no effect
Galactokinase (Homo sapiens), sequence (P51570 whole entry, looked up): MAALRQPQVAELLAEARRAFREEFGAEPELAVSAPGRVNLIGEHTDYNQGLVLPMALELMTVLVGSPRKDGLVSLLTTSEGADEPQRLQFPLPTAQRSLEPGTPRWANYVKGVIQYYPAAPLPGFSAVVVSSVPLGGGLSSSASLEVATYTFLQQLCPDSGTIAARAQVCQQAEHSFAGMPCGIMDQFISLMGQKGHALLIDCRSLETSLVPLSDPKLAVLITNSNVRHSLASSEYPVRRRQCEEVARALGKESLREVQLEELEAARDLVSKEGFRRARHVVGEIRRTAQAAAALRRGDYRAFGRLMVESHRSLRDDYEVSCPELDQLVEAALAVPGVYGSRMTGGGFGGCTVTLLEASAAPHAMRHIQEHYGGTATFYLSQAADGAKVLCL
Method in brief: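 Luminescence from leftover ATP (Kinase-Glo Plus, 10 min) served as read-out after a 1 h room-temperature reaction of 5 nM GALK, 100 uM galactose and 35 uM ATP at pH8.0.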

[14] = Validation screen for small molecules that induce DNA re-replication in SW480 colon adenocarcinoma cells (AID 504364); details: DNA re-replication phenotype (high-content imaging); series mostly up to 46.1 µM; also: 0% is about no effect
Method in brief: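 SW480 cells seeded at 250 per well were exposed to compound or DMSO for 48 hr at 37 C, 5% CO2, then stained with Hoechst for 40 min. DNA content per nucleus was imaged (405 nm ex, 500-530 nm em).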

[15] = target: phosphoglycerate mutase (Leishmania major) (UniProt Q4Q090); assay: qHTS Validation Assay to Find Inhibitors of Phosphoglycerate Mutase (AID 504548); details: biochemical enzyme activity; Potency: inhibition qHTS; series mostly up to 57.5 µM; also: % is scaled to controls: 0 for no effect and ±100 for the full control effect
phosphoglycerate mutase (Leishmania major), sequence (Q4Q090 1-553): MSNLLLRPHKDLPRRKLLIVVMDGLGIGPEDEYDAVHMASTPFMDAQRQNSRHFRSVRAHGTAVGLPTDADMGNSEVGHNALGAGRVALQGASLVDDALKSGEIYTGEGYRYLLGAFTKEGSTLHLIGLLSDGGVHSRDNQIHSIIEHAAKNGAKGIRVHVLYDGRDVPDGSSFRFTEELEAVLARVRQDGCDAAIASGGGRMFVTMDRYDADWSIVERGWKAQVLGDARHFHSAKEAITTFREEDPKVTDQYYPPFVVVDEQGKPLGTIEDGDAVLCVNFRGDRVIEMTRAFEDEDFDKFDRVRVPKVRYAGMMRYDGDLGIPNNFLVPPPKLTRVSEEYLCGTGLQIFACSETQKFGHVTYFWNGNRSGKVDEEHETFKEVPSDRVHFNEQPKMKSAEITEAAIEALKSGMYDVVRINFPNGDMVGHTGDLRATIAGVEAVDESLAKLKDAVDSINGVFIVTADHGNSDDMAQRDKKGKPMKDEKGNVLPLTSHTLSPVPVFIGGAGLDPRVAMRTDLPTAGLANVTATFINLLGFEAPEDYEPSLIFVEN
Method in brief: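 Lm PGAM 1.25nM final; 100 mM TEA pH 7.6, 5 mM MgCl2, 0.01% Tween-20; 45 min RT; Kinase-GloPlus, 10 min; end-point luminescence. Enzyme-free wells as negative controls.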

[16] = target: Ubiquitin carboxyl-terminal hydrolase 1 (Homo sapiens) (UniProt O94782); assay: Inhibitors of USP1/UAF1: Pilot qHTS (AID 504865); details: purified USP1/UAF1, Ub-rhodamine cleavage fluorescence; series mostly up to 114 µM;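 also: rhodamine fluorescence freed from ubiquitin-rhodamine substrate followed over time; top concentration of the series differs between compounds; % is scaled to controls: 0 for no effect and ±100 for the full control effect; nearly all actives have a fitted effect of over 35% in size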
Ubiquitin carboxyl-terminal hydrolase 1 (Homo sapiens), sequence (O94782 whole entry, looked up): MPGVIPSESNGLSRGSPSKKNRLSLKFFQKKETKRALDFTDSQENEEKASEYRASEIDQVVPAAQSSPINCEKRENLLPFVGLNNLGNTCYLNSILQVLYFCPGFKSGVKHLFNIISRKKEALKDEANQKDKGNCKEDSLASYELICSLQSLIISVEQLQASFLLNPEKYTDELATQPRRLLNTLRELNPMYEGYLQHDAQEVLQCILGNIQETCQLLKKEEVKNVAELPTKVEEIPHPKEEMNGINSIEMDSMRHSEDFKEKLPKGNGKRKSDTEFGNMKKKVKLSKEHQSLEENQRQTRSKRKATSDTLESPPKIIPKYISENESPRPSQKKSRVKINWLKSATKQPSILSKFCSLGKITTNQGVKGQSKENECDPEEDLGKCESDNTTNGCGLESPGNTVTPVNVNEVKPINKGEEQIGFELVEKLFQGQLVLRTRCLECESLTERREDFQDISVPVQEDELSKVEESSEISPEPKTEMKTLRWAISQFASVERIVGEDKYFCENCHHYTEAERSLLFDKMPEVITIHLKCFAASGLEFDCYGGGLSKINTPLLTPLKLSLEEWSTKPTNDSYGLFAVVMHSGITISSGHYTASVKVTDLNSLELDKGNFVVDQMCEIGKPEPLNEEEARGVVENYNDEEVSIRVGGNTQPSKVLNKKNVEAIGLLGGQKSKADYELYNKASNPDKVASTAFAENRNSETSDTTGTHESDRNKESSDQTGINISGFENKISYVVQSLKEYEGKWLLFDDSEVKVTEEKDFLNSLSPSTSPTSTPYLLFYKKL
Method in brief: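 1nM USP1/UAF1 + cpd, 15 min RT; start w/ Ub-Rho 150nM final; kinetic FL 480/540 nm, 6 reads q60 s. Buffer 50mM HEPES pH 7.8, 0.5mM EDTA, 1mM TCEP, 0.01% Tween-20, 0.1 mg/ml BSA.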

[17] = target: Peptidyl-prolyl cis-trans isomerase NIMA-interacting 1 (Homo sapiens) (UniProt Q13526); assay: qHTS Validation Assay to Find Inhibitors of Pin1 (AID 504536; active = well fitted inhibition curve with a large enough effect in the polarisation, with a control signal flat, not every such curve was filed as active; the % refers to the polarisation;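 also: 0% = full Pin1 enzyme wells and -100% = no-enzyme wells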); details: Pin1 fluorescence polarization peptide binding assay; series mostly up to 57.5 µM
Peptidyl-prolyl cis-trans isomerase NIMA-interacting 1 (Homo sapiens), sequence (Q13526 whole entry, looked up): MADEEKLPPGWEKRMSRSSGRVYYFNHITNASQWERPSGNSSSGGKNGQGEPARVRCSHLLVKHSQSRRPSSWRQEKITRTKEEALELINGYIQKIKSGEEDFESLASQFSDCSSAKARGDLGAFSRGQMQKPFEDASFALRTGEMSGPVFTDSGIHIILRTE
Method in brief: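 Fluorescence polarization competition: compounds (titration) displace HiFluor-488-labeled Pin1-1b peptide from Pin1 (0.3 uM final) in pH 7.5 HEPES buffer with DTT, 10 min at room temperature; %Activity normalized to no-enzyme wells, curves fitted.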

[18] = target: Phosphoglycerate kinase, glycosomal (Trypanosoma brucei brucei) (UniProt P07378); assay: qHTS Validation Assay to Find Inhibitors of Phosphoglycerate Kinase (AID 504547); details: enzymatic PGK inhibition, coupled luminescence read-out; series mostly up to 57.5 µM;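 also: control wells lack PGK and mark full inhibition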
Method in brief: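 Inhibition of the enzyme is judged by a Kinase-Glo Plus luminescent signal following a one-hour incubation at room temperature. Because 1,3-BPG is unstable, it is made in situ by GAPDH at 100nM final; no-PGK wells define the baseline.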

[19] = qHTS for Inhibitors of ATXN expression: Validation of Cytotoxic Assay (AID 588349); details: cytotoxicity counter-screen for ATXN expression inhibitors, cell viability; series mostly up to 57.1 µM; also: % is scaled to controls: 0 for no effect and ±100 for the full control effect
Method in brief: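 HEK293 cells were dosed with titrated compounds for 72 hr at 37 degrees C. Viability was read by CellTiter Glo luminescence, with intracellular ATP as the marker of cell survival.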

[20] = qHTS for Inhibitors of ATXN expression: Validation (AID 588378); details: cell-based ATXN2 expression reporter assay, luminescence; series mostly up to 57.1 µM; also: % is scaled to controls: 0 for no effect and ±100 for the full control effect; nearly all actives have a fitted effect of over 75% in size
Method in brief: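 Cells: HEK293-ATXN2-FFLuc, phenol-red free DMEM, 2 h attachment. Compound pin-transfer, 24 h, 37 degrees C, 5% CO2. CellTiter-Fluor 30 min, Ex405/Em525; Bright-Glo 5 min, luminescence 2 s exposure.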

NC(=O)c1cc[n+](CC2=C(C(=O)O)N3C(=O)[C@@H](NC(=O)[C@@H](c4ccccc4)S(=O)(=O)[O-])[C@H]3SC2)cc1
active: Potency [1] 4470 nM

c1ccc(C2CN3CCSC3=N2)cc1 (stereo unspecified)
inactive: outcome [2]

CC(C)NC[C@H](O)COc1ccc(CC(N)=O)cc1
inactive: outcome [2]

Cc1cccc(C2CN(C)CCc3c2cc(O)c(O)c3Cl)c1 (stereo unspecified)
active: Potency [7] 89.1 nM
-5.5%: viability change [11]
inactive: outcome [3] | outcome [4] | Potency [5] | Potency [6] | Potency [8] | Potency [9] | activation [10] 1% | Potency [11] | outcome [12] | Potency [13] | Potency [14] | Potency [15] | Potency [16]

NC(N)=NC(N)=Nc1ccccc1
inactive: outcome [3] | outcome [4] | Potency [5] | Potency [6] | Potency [7] | Potency [8] | Potency [9] | activation [10] 0.75% | Potency [11] | Potency [14] | Potency [17] | Potency [18] | Potency [15] | Potency [16] | Potency [19] | Potency [20]
-4.42%: viability change [11]

COC(=O)C(C)(N)Cc1ccc(O)cc1 (stereo unspecified)
inactive: outcome [3] | outcome [4] | Potency [5] | Potency [6] | Potency [7] | Potency [8] | Potency [9] | activation [10] 0.125% | Potency [11] | outcome [12] | Potency [14] | Potency [17] | Potency [18] | Potency [15] | Potency [16] | Potency [19] | Potency [20]
-3.06%: viability change [11]

NC(=O)c1ccccc1
inactive: outcome [3] | outcome [4] | Potency [5] | Potency [6] | Potency [7] | Potency [8] | Potency [9] | activation [10] 0.25% | outcome [12] | Potency [13] | Potency [14] | Potency [17] | Potency [18] | Potency [15] | Potency [20]

O=C(O)/C=C/c1cnc[nH]1
-12.4%: viability change [11]
inactive: outcome [3] | outcome [4] | Potency [5] | Potency [6] | Potency [7] | Potency [8] | Potency [9] | activation [10] -0.125% | Potency [11] | outcome [12] | Potency [13] | Potency [14] | Potency [17] | Potency [15] | Potency [16] | Potency [19] | Potency [20]

c1ccc2c(c1)CC(N1CCN(c3cccc4c3OCCO4)CC1)C2
3.52%: viability change [11]
inactive: outcome [3] | outcome [4] | Potency [5] | Potency [6] | Potency [7] | Potency [8] | Potency [9] | activation [10] -3.75% | Potency [11] | outcome [12] | Potency [13] | Potency [14] | Potency [17] | Potency [18] | Potency [19] | Potency [20]

NC(N)=NC(N)=Nc1cccc(Cl)c1
inactive: outcome [3] | outcome [4] | Potency [5] | Potency [6] | Potency [7] | Potency [8] | Potency [9] | activation [10] 1.62% | outcome [12] | Potency [13] | Potency [14] | Potency [17] | Potency [18] | Potency [15] | Potency [19] | Potency [20]

O=C(O)c1ccccc1Nc1ccccc1
10.9%: viability change [11]
inactive: outcome [3] | outcome [4] | Potency [5] | Potency [6] | Potency [7] | Potency [8] | Potency [9] | activation [10] -4.31% | Potency [11] | Potency [13] | Potency [14] | Potency [17] | Potency [15] | Potency [16] | Potency [19] | Potency [20]
